Data from PubChem BioAssay AID449762 (Southern Research Specialized Biocontainment Screening …, 2010).
Hit rate of the full screen: of about 330,000 compounds, about 1,900 (0.58%) were called active. Another 4% or so got no clear call; they are omitted. Only a sample is shown. Entries with a potency or affinity are not part of this list. Unmarked numbers belong to inactive results. Rule as the data show it: inconclusive = inhibition above about 70% without an active follow-up result; inactive = below that.

Assay: M. tuberculosis growth inhibition, HTS (AID 449762);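 also: bacterial growth assessed after seven days of incubation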
Details: M. tuberculosis H37Rv growth inhibition, 7H9 media; at 25 µM; active compounds read high
For `COc1c(/C=N/NC(N)=S)c(C)nn1-c1ccccc1`, the inhibition was 65.5%.
For `CCC1CN(C(=O)N2CCC(C(=O)NCCc3ccccc3OC)CC2)c2ccccc2O1` (stereo unspecified), the inhibition was 2.39%.
In the case of `CCCc1cc2c(cc1NC(=O)c1ccco1)OCO2`, the inhibition is reported as 0.1%.
`CCCc1cc2c(cc1NC(=O)c1ccccc1F)OCO2` showed an inhibition of 42%.
`CCCCNC(=S)N(C)/N=C/c1ccc(OCC(=O)Nc2ccc(OC)cc2)c(OC)c1` showed an inhibition of 5.57%.
Molecule `O=C(NNC(=O)c1cccc(-n2cnnn2)c1)c1ccccc1` has an inhibition of 4.62%.
With `COc1ccc(CCN2CCCC(CN(C)Cc3cc(OC)c(OC)c(OC)c3)C2)cc1` (stereo unspecified) the inhibition was 2.86%.
With `CCCCCCCCNC(=O)/C(C#N)=C/c1ccccc1[N+](=O)[O-]` the inhibition was 9.84%.
Work on `C(=Nc1ccc(Nc2ccccc2)cc1)c1ccc2ccccc2c1` yielded an inhibition of 1.29%.
For `O=[N+]([O-])c1ccc(N=Cc2ccc(Br)c([N+](=O)[O-])c2)cc1`, the inhibition was -2.74%.
With `Cc1ccc(NC(=O)CCSc2ccccn2)cc1` the inhibition was -4.42%.
In the case of `Cc1cccc(N2CCN(C(=O)C3CCN(S(=O)(=O)c4cccc5cccnc45)CC3)CC2C)c1` (stereo unspecified), the inhibition is reported as -1.75%.
With `Cc1cc(C)c(NC(=O)COC(=O)Cn2nc(-c3ccccc3)oc2=O)c(C)c1` the inhibition was 3.1%.
In the case of `C[C@@H]1C[C@H]2OC(=O)C3(CO3)[C@H]2[C@H](O)[C@]2(C)C(=O)C3OC3[C@@H]12` (stereo partly specified), the inhibition is reported as -4.69%.
With `C=C1C(=O)O[C@@H]2C[C@@H](C)[C@H]3C=CC(=O)[C@]3(O)C[C@@H]12` the inhibition was 7.75%.
For `Cc1cccc(NC(=O)NNC(=O)COc2ccc3ccccc3c2)c1`, the inhibition was -0.35%.
Molecule `COc1ccc(OC)c(C(c2nnnn2C2CCCC2)N2CCN(c3ccc(F)cc3)CC2)c1` (stereo unspecified) has an inhibition of 4.35%.
For `O=C1C(=O)N(c2ccccn2)C(c2ccc(F)cc2)/C1=C(/O)c1ccc(Br)cc1` (stereo unspecified), the inhibition was -4.6%.
Molecule `CC1CCCC(NC(=O)NC(=O)COC(=O)c2ccc(O)cc2O)C1C` (stereo unspecified) has an inhibition of 0.995%.
Molecule `CC1CCCC(NC(=O)CSC2CCCCC2)C1C` (stereo unspecified) has an inhibition of 3.14%.
With `Cc1cccc(OCC(=O)NNC(=O)Cn2c(=O)cnc3ccccc32)c1` the inhibition was -8.21%.
In the case of `O=C(CSc1nc(=O)n2ccccc2n1)Nc1cccc2ccccc12`, the inhibition is reported as 5.25%.
With `N#Cc1ccccc1OCC(=O)N1N=C(c2cccs2)CC1c1ccco1` (stereo unspecified) the inhibition was 1.37%.
In the case of `c1ccc(-c2cn3c(n2)CCC3)cc1`, the inhibition is reported as -1.06%.
Work on `c1ccc(-c2cc3ncccc3cn2)cc1` yielded an inhibition of -4.81%.
Work on `O=C(Nc1cccc2c1CCCC2)c1ccccc1F` yielded an inhibition of 10.2%.
For `CC(=O)c1ccc(-n2c(CCC(=O)O)ccc2-c2cccs2)cc1`, the inhibition was -2.12%.
Molecule `NC(=O)c1ccc(-n2c(CCC(=O)O)ccc2-c2cccs2)cc1` has an inhibition of -1.94%.
For `CCc1ccc(NC(=O)CC2C(=O)N(c3ccc(OC)cc3)C(=O)N2CCOC)cc1` (stereo unspecified), the inhibition was -1.31%.
Molecule `CC(C)CNC(=O)c1c(N)n(/N=C/c2ccccn2)c2nc3ccccc3nc12` has an inhibition of 4.33%.
Molecule `CCC(C)NC(=O)c1c(N)n(/N=C/c2cccnc2)c2nc3ccccc3nc12` (stereo unspecified) has an inhibition of 27.8%.
`COc1ccc(/C=C/C(=O)Nc2ccccc2Cl)cc1S(=O)(=O)N1CCOCC1` showed an inhibition of -10.4%.
`COc1ccc(Cn2nnnc2CN2CCc3ccccc32)cc1` gave an inhibition of 1.54%.
For `CC(OC(=O)c1snc(C(=O)NC2CCCCC2)c1N)C(=O)NC1CCCCC1` (stereo unspecified), the inhibition was -2.81%.
Work on `O=C(COC(=O)c1nsc(Cl)c1Cl)NC1CCCCC1` yielded an inhibition of 0.77%.
`Nc1c(-c2ccccc2)nc(Cl)nc1-c1ccccc1` showed an inhibition of 15.6%.
With `c1ccc(-c2nc3cccnc3nc2-c2ccccc2)cc1` the inhibition was -12.8%.
Work on `COc1ccc(S(=O)(=O)NCC(=O)N(CC(=O)NCC2CCCO2)Cc2ccccc2)cc1` (stereo unspecified) yielded an inhibition of -4.12%.
In the case of `COc1ccc(CCNC(=O)C(=O)NCc2ccc(C(C)C)cc2)cc1OC`, the inhibition is reported as -15.8%.
For `COc1ccc(NC(=O)CN2C(=O)NC(c3ccccc3)(c3ccccc3)C2=O)cc1`, the inhibition was -1.71%.
With `COc1ccc(C2(c3ccc(OC)cc3)NC(=O)N(CC(=O)Nc3ccc(C(N)=O)cc3)C2=O)cc1` the inhibition was -7.66%.
In the case of `CC(C)CCc1noc(CN(CC2CCC2)CC2CCCO2)n1` (stereo unspecified), the inhibition is reported as -1.94%.
Work on `O=C(COC(=O)Cc1ccc(S(=O)(=O)N2CCOCC2)s1)Nc1ccc([N+](=O)[O-])cc1` yielded an inhibition of -2.45%.
For `Cc1ccc(CNC(=O)c2ccc(N3CCC4(CC3)CC(c3ccccc3)=NO4)c(NC(=O)c3ccc(Cl)c([N+](=O)[O-])c3)c2)cc1`, the inhibition was -10.7%.
Work on `Cc1ccc(NC(=O)CCN2C(=O)c3cccc([N+](=O)[O-])c3C2=O)c(Br)c1` yielded an inhibition of 7.28%.
With `Cc1cccc(NC(=O)CCN2C(=O)c3cccc([N+](=O)[O-])c3C2=O)c1` the inhibition was -5.47%.
`O=C(CN1C(=O)COc2ccccc21)c1cccc(Cl)c1` showed an inhibition of 1.54%.
`CCCN=C1CC(C)(C)CC(=O)/C1=C(/O)CCC` showed an inhibition of -3.03%.
`CCCCN=C1CC(C)(C)CC(=O)/C1=C(/O)CCC` showed an inhibition of -2.63%.
For `CC(=O)Nc1ccc(C(=O)NNC(=O)C2CC2)cc1`, the inhibition was -9.13%.
In the case of `Cc1ccccc1[N+](=O)[O-]`, the inhibition is reported as -10.8%.
For `O=[N+]([O-])c1cccc2c([N+](=O)[O-])cccc12`, the inhibition was 9.13%.
`COc1cccc(CN(C)CC(=O)NCc2ccc(C)cc2)c1` showed an inhibition of 7.23%.
For `NNC(=O)CN1C(c2ccc(Cl)cc2)=Nc2ccc(Br)cc2C1c1ccccc1` (stereo unspecified), the inhibition was 0.4%.
Molecule `COC(=O)CN1C(c2ccccc2)=Nc2ccc(Cl)cc2C1c1ccccc1` (stereo unspecified) has an inhibition of 55.5%.
`CCCCCC(=O)Nc1cccc(C2=NOC3(C2)C[C@@H](C(N)=O)N(C(=O)c2ccc(Cl)cc2)C3)c1` (stereo partly specified) gave an inhibition of -9.42%.
Work on `COc1ccc2nc(NC(=O)C3CCN(S(=O)(=O)c4cccs4)CC3)sc2c1` yielded an inhibition of -5.35%.
With `CCOc1ccc2nc(NC(=O)C3CCCN(S(=O)(=O)c4cccs4)C3)sc2c1` (stereo unspecified) the inhibition was 58.9%.
Molecule `O=C(NCC1CCCN1S(=O)(=O)c1cccs1)C(=O)Nc1cccc(F)c1` (stereo unspecified) has an inhibition of -3.47%.
For `CC(C)Cc1nc(SCC(=O)N2CCCC2)c2c(=O)n(C)c(=O)n(C)c2n1`, the inhibition was 5.69%.
Work on `O=S(=O)(NCc1cc(-c2ccc(Cl)cc2)no1)c1ccc(Cl)cc1` yielded an inhibition of -3.48%.
For `CC(=O)NCc1cc(-c2ccc(Cl)cc2)no1`, the inhibition was -6.41%.
In the case of `COc1ccc(C2CC(C)=NN2C=O)cc1OC` (stereo unspecified), the inhibition is reported as -23.4%.
In the case of `C=CCC1(CC=C)CCCN1C(=O)c1cc(COc2ccc(F)c(F)c2)on1`, the inhibition is reported as 11.7%.
Work on `O=C(c1cc(COc2ccc(-n3cncn3)cc2)on1)N1CCCC1` yielded an inhibition of 2.05%.
With `COc1ccccc1C1=NOC(C)(c2nnc(Cc3ccccc3)o2)C1` (stereo unspecified) the inhibition was -2.16%.
In the case of `Cc1ccc2oc(=O)c3cnn(CC(=O)N(CCN(C)C)Cc4ccco4)c3c2c1`, the inhibition is reported as -9.56%.
`Cn1c(SCC(=O)NCC2CCCO2)ncc(C(=O)Nc2ccc(F)cc2)c1=O` (stereo unspecified) gave an inhibition of 67.5%.
With `Cn1c(SCC(=O)NCC2CCCO2)ncc(C(=O)Nc2ccccc2)c1=O` (stereo unspecified) the inhibition was 54.1%.
For `COC(=O)c1ccc2c(=O)[nH]c(CSc3nc(-c4ccc(F)cc4)cs3)nc2c1`, the inhibition was -1.24%.
Molecule `COC(=O)c1ccc2c(=O)[nH]c(CCl)nc2c1` has an inhibition of 37.7%.
For `COc1cc(-c2nc3c[n+](CC(=O)c4ccccc4)ccc3n2C)cc(OC)c1OC`, the inhibition was 3.76%.
With `COc1cc(OC)c(-c2nc3c[n+](CC(=O)c4ccccc4)ccc3n2C)cc1OC` the inhibition was -1.07%.
Work on `Cc1ccc(-c2nc3ncccn3c2Nc2ccc3c(c2)OCO3)o1` yielded an inhibition of 3.61%.
`Cc1ccc(-c2nc3ncccn3c2Nc2ccc3c(c2)OCCO3)o1` gave an inhibition of 3.72%.
With `CCOc1ccc(NS(=O)(=O)c2cc(C(=O)N3CCCC3)ccc2Cl)cc1` the inhibition was 5.65%.
For `Cc1ccc(NC(=O)c2ccc(OCC3CCCO3)cc2)nc1` (stereo unspecified), the inhibition was 16.9%.
`Oc1ccc(C[C@@H]2CNCCN2CC2CCCCC2)cc1` gave an inhibition of -3.4%.
In the case of `Oc1ccc(C[C@H]2CNCCN2CC2CCCCC2)cc1`, the inhibition is reported as 7.27%.
`CCOC(=O)c1cc(-c2ccc3c(c2)OCCO3)n[nH]1` gave an inhibition of -1.75%.
`OCCN(CCCn1c(-c2ccncc2)nc2ccccc21)c1nc(CN2CCCCC2)cs1` showed an inhibition of -3.74%.
For `O=C(NNc1cc(N2CCOCC2)nc(N2CCOCC2)n1)c1ccc(Cl)c(Cl)c1`, the inhibition was -10.6%.
In the case of `CC(C)(C)c1ccc(C(=O)NNc2cc(N3CCOCC3)nc(N3CCOCC3)n2)cc1`, the inhibition is reported as 1.03%.
In the case of `O=C(CSc1nc2cc(Cl)ccc2o1)N1CCOCC1`, the inhibition is reported as 0.49%.
For `CCN1CCN(Cc2ccc(NC(=O)c3cc(NC(=O)c4ccno4)cc(OC)c3)cc2C(F)(F)F)CC1`, the inhibition was 66.3%.
With `CCN1CCN(Cc2ccc(NC(=O)c3cc(NC(=O)c4ccc5n[nH]nc5c4)cc(OC)c3)cc2C(F)(F)F)CC1` the inhibition was 12.9%.
With `CC(=O)NCCC(=O)Nc1cccc(S(=O)(=O)N(C)c2ccccc2)c1` the inhibition was -0.05%.
With `Cc1ccccc1OCC(=O)N/N=C/c1ccccn1` the inhibition was -4.77%.
With `O=C(NC1(C(F)(F)F)NC(=O)N(C2CCCCC2)C1=O)C1CC1` (stereo unspecified) the inhibition was -5.69%.
`CCOC(=O)c1c(C)[nH]c(N=Nc2cc(C(=O)O)cc(C(=O)O)c2)c1C` gave an inhibition of -2.43%.
Work on `CCOC(=O)c1c(C)[nH]c(N=Nc2cccc(C)c2)c1C` yielded an inhibition of 15.8%.
